Laboratory results reported in PubChem BioAssay.
Active and inactive are the calls of the source. No rule for the calls is given here.

tested on: Aerobactin synthetase IucA (Klebsiella pneumoniae hvKP1); assay: IucA enzyme inhibition, primary screen, biochemical, Spectrum library (AID 1346200); details: malachite green pyrophosphate, A620, at 8 µM, hits give low values;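 also: 100% = wells without compound and 0% = wells lacking enzyme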

Row | Structure (SMILES) | activity remaining
1 | CC(C)NCC(O)c1ccc2ccccc2c1 (centres undefined) | 102% (inactive)
2 | NC(N)=NCCN1CCCCCCC1 | 104% (inactive)
3 | CC[C@@]1(O)C(=O)OCc2c1cc1n(c2=O)Cc2cc3cc(O)ccc3nc2-1 | 117% (inactive)
4 | O=C(O)CN(CC(=O)O)Cc1cc2c(-c3ccccc3C(=O)O)c3cc(CN(CC(=O)O)CC(=O)O)c(=O)cc-3oc2cc1O | 113% (inactive)
5 | O=c1cc(-c2ccccc2)oc2c(O)c(O)ccc12 | 92.5% (inactive)
6 | CC(CN(C)C)CN1c2ccccc2Sc2ccccc21 (centres undefined) | 101% (inactive)
7 | NC(=O)c1ccc[n+]([C@@H]2O[C@H](COP(=O)([O-])OP(=O)(O)OC[C@H]3O[C@@H](n4cnc5c(N)ncnc54)[C@H](O)[C@@H]3O)[C@@H](O)[C@H]2O)c1 | 108% (inactive)
8 | CN[C@@H]1[C@@H](O[C@H]2O[C@H](CO)[C@@H](N)[C@H](O)[C@H]2O)O[C@H]2C[C@@H](N)[C@H](O[C@H]3[C@H](O)[C@@H](O)[C@H](N)C[C@@H]3N)O[C@@H]2[C@@H]1O | 124% (inactive)
9 | O=C(Nc1ccc(C(=O)O)c(O)c1)c1ccccc1 | 89.3% (inactive)
10 | CC(=O)OCC(=O)[C@@]1(O)CCC2C3CCC4=CC(=O)CC[C@]4(C)[C@@]3(F)[C@@H](O)C[C@@]21C (some centres undefined) | 91.4% (inactive)
11 | Oc1ccc2c(c1)OCC1c3cc4c(cc3OC21)OCO4 (centres undefined) | 87.4% (inactive)
12 | OCCc1ccccc1 | 117% (inactive)
13 | CC12CCCC(O)(C1)C1CC(C)(C)C1CC2 (centres undefined) | 91.8% (inactive)
14 | O=C(O)CN(CCN(CC(=O)O)CC(=O)O)CC(=O)O | 108% (inactive)
